Experimental data as given in PubChem BioAssay AID1053126 (Broad Institute, 2014).
Potency and affinity values are given separately. Calls of active or inactive are those of the source.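 The calls were made as follows: active = cell killing with a fitted half-effect concentration at or below twice the top valid dose; inconclusive = flat curve with 30 to 70 percent drop, or poor fit; inactive = the rest.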

Experiment: HEK293T cell cytotoxicity, dose response, cytotoxicity control, ATP luminescence, cherry-pick, set 6 (AID 1053126)
Conditions: HEK293T viability, CellTiter-Glo ATP luminescence, 72 h; series mostly up to 26 µM

Structure (SMILES)	outcome
CCc1nc2ccc(C(=O)NCCc3c[nH]c4ccccc34)cn2c1N(C=O)CCC(C)C	inactive
COc1ccc(Br)c(Cn2c(C)c(C(=O)NCc3ccc4c(c3)OCCO4)sc2=O)c1	inactive
Cc1ccc(C(=O)OCC(=O)Nc2c(C)nn(-c3ccccc3)c2C)c(O)c1	inactive
CCOC(=O)c1cc2c(=O)n3cccc(C)c3nc2n(CC(C)C)c1=NC(=O)c1ccco1	inactive
CC(=O)N=c1c(C#N)cc2c(=O)n3ccccc3nc2n1CCCOC(C)C	inactive
N#Cc1ccc(OCC(=O)OCC(=O)N2CCc3ccccc32)cc1	inactive
Cc1cccn2c(=O)c(/C=C(\C#N)C(N)=O)c(Oc3ccccc3)nc12	inactive
NC(=O)c1c(NC(=O)Cc2ccccc2)sc2c1CCN(Cc1ccccc1)C2	inactive
CCOC(=O)c1oc2c(CN3CCN(CCO)CC3)c(O)c(CC)cc2c(=O)c1-c1nc2ccccc2s1	inactive
CCOc1ccc2nc(NCCCNS(=O)(=O)c3ccc(F)cc3)c(C#N)cc2c1	inactive
CCN(CC)c1ccc2cc(C(N)=O)c(=O)oc2c1	inactive
O=c1[nH]c(Nc2ccccc2Cl)cc2ccccc12	inactive
CCN(CC)CCCNc1nc(C)cc(COC)c1C#N	inactive
CC1CC(C)CN(CCCNC(=O)CCC(=O)N2CC(C)Oc3ccccc32)C1 (stereo unspecified)	inactive
COc1ccc(C2CC(c3ccccc3)=NN2c2ccc(C(N)=O)cc2)cc1 (stereo unspecified)	inactive
O=C(Nc1ccc(-c2ccco2)cc1)C1CCCN(Cc2ccco2)C1 (stereo unspecified)	inactive
CC1CCCCN1Cc1c(O)ccc2c(=O)c(-c3nc4ccccc4s3)coc12 (stereo unspecified)	inactive
Cc1cccn2c(=O)c3cc(C(N)=S)c(=N)n(CCCN4CCOCC4)c3nc12	inactive
O=C(NNc1cc(N2CCCC2)nc(N2CCCC2)n1)c1ccc([N+](=O)[O-])cc1	inactive
COc1ccc(C2C(C#N)=C(N)Oc3cc(O)ccc32)cc1Cl (stereo unspecified)	inactive
CCn1c(=NC(=O)CSC(C)=O)sc2cc(OC)ccc21	inactive
